Shown are actives, neighbours in structure and some others; about 5.5% of the full set was active somewhere.
Gal4-VP16 FLuc – VP16 counterscreen qHTS for inhibitors of ROR gamma transcriptional activity; Drosophila S2 Gal4-VP16 UAS-luciferase, luminescence, 20 h; Potency, µM (series often up to 53.6 µM), for inactives: at the highest dose activity, negative = inhibition, most hits filed as inhibitors; 310,000 tested, 3.5% active;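 note: Gal4-VP16 expression switched on by copper sulfate through the metallothionein promoter; potency is the fitted concentration of half-maximal effect; % is set by controls: 0 for no effect and ±100 for the full control effect; nearly all actives have a fitted effect of over 50% in size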
RORgamma inh – qHTS for inhibitors of ROR gamma transcriptional activity; 310,000 tested, 5.4% active; Drosophila S2 Gal4-RORgamma UAS-luciferase reporter, 20 h; Nuclear receptor ROR-gamma (Mus musculus), P51450; Potency, µM (highest dose often 53.6 µM), for the others: at the highest dose activity change, negative = inhibition, usual class: inhibitors; note: potency is the fitted concentration of half-maximal effect; % is set by controls: 0 for no effect and ±100 for the full control effect; nearly all actives have a fitted effect of over 60% in size
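Stably transfected Drosophila Schneider cells are the test system, with ROR gamma fused to Gal4 and luciferase under UAS control; luminescence is read after 20 hr of 700 uM copper sulfate induction at ambient temperature.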
MBNL1-CUG inh – qHTS Assay for Inhibitors of MBNL1-poly(CUG) RNA binding; Muscleblind-like protein 1 (Homo sapiens), Q9NR56; TR-FRET MBNL1-His/biotin-(CUG)12 binding, 665/545 ratio; Potency, µM (doses to about 57.5 µM), inactives show at the top dose activity change, negative = inhibition, hits mostly inhibitors; 280,000 tested, 0.036% active; AID 2675, 2010; active = well fitted inhibition curve with a large enough effect in the signal ratio, with a control signal flat, not every such curve was filed as active; inconclusive = small, poorly fitted or top-dose-only effect, or effect the other way, or a change in a side signal; inactive = no such curve, though single readings can be large or run the other way; the % refers to the signal ratio; note: potency is the fitted concentration of half-maximal effect; % is set by controls: 0 for no effect and ±100 for the full control effect
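Compound titration spanned 92 nM–58 uM against the MBNL1-His/biotin-(CUG)12 complex. After 60 min at room temperature with 5 nM streptavidin-XL665 and 0.055 ng/ul terbium anti-His, ratiometric 665/545 nm emission (Ex 340 nm) normalized to controls.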
Six1-Eya2 blk – qHTS Assay for Inhibitors of the Six1/Eya2 Interaction | Homeobox protein SIX1 (Homo sapiens) + Protein phosphatase EYA2 (Homo sapiens), … | AlphaScreen GST-Six1/His-Eya2 binding, biochemical; hits give low values | activity change, % (concentration not given with the values) | AID 651725, 2012 | 360,000 tested, 0.56% active; in the data active = activity change below about -65%; inconclusive = mostly about -30% to -63%; note: % is set by controls: 0 for no effect and ±100 for the full control effect
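AlphaScreen with GST-Six1 and His-Eya2 (5X mix: 250 nM and 500 nM), glutathione donor and nickel acceptor beads; buffer 50 mM Tris pH 8.0, 300 mM NaCl, 1 mM TCEP; 1 h at 37 C in the dark.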
CtBP-E1A blk – qHTS Assay for Inhibitors of the CtBP/E1A Interaction; AID 651724, 2012; activity change, % (test concentration not listed); AlphaScreen GST-E1A/His-CtBP binding, 1536-well; hits give low values; 340,000 tested, 0.49% active; in the data active = activity change below about -65%; inconclusive = mostly about -30% to -63%; note: % is set by controls: 0 for no effect and ±100 for the full control effect
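Steps: dispense buffer (Tris pH 8.0, NaCl 300 mM, TCEP 1 mM, BSA, Tween 20); add 5X protein mix (GST-E1A, His-CtBP, 125 nM each); pin 23 nL compound; 2 h at 37 °C, dark; add 5X beads (50 ug/mL); 1 h; read.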
CBFb RUNX1 block – qHTS Assay for Compounds Blocking the Interaction Between CBF-beta and RUNX1 for the Treatment of Acute Myeloid Leukemia. AlphaScreen CBFb-His/RUNX1-biotin binding, biochemical. Potency, µM (doses to about 59.8 µM), inactives show at the highest dose activity, negative = inhibition, actives largely listed as inhibitors. 230,000 tested, under 10 active. AID 1477, 2009; note: % of control where 0% means no effect
Target sequence (Q01196 whole entry, looked up): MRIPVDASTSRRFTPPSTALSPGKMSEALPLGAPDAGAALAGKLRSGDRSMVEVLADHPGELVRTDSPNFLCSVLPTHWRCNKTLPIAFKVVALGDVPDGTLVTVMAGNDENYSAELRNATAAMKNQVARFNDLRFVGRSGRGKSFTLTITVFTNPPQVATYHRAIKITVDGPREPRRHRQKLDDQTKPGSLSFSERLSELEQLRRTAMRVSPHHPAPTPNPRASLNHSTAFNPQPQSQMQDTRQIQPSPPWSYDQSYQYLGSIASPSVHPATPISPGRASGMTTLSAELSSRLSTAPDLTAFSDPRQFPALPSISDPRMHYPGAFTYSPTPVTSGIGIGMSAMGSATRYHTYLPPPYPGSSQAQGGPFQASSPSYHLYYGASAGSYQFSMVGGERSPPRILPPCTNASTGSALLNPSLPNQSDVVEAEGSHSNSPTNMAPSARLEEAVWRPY
Target sequence (Q13951 whole entry, looked up): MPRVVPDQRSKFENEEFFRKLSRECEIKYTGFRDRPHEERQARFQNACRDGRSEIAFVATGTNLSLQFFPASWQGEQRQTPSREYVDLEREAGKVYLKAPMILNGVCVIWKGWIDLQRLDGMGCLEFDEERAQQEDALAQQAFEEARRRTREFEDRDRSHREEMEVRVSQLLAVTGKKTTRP
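AlphaScreen proximity signal reports loss of binding between His-tagged CBF-beta and biotin-labelled RUNX1, each at 30 nM. Proteins are pre-associated for 20 minutes, compounds added for 15 minutes, then beads for 90 minutes, all at ambient temperature.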
* = called active by the depositor; ? = inconclusive; nt = not tested or not shown; ! = not active in a repeat; [ ] = dose if it differs, or a comment. Unless noted, calls come from the whole dose curve; as a rule, active = well fitted curve in the direction sought with a large enough effect; inconclusive = small, poorly fitted or top-dose-only effect, or another doubt; inactive = no such curve, though single readings can be large; an effect the other way counts as inactive or inconclusive.

SMILES	Gal4-VP16 FLuc	RORgamma inh	MBNL1-CUG inh	Six1-Eya2 blk	CtBP-E1A blk	CBFb RUNX1 block
COc1ccc(N(C)S(=O)(=O)c2cccc(C(=O)N3CCN(c4cccc(C)c4C)CC3)c2)cc1	nt	nt	nt	-1	5	nt
CC(=O)CC1(OC(C)=O)C(=O)N(C)c2ccccc21 (stereo unspecified)	14µM*	6.3µM*	2%	-2	-4	-3%
COc1ccc2cc(-c3cc(C(=O)OCC(=O)NC4CCS(=O)(=O)C4)c4ccccc4n3)ccc2c1 (stereo unspecified)	1.8µM*	2.8µM*	nt	4	-16	-6%
O=c1nc2s/c(=C\c3ccco3)c(=O)n2nc1Cc1ccc(F)cc1	11%	-2%	23%	-81*	-80*	nt
C[Si](C)(C)O[Si](C)(C)C	-5%	2%[10 µM]	nt	nt	nt	nt
OCc1ccc(-c2ccc(-c3ccc(CO)s3)o2)s1	1.6µM*	0.63µM*	nt	nt	nt	-11%
Cc1cc([N+](=O)[O-])nn1CC(=O)N1N=C(C(F)F)CC1(O)C(F)F (stereo unspecified)	-18%	-3%	5%	3	1	-2%
CCOc1ccc(C(=O)CSCCC(=O)O)cc1	0.32µM*	0.28µM*	0%	9	5	-3%
Nc1ncnc(Sc2ccc(Cl)cc2)c1[N+](=O)[O-]	6%	-40%	nt	-1	0	15%
COc1ccncc1-c1ccc(C2=CC(=O)CC(C)(C)C2=O)cc1	nt	nt	nt	-21	-10	nt
Cc1ccccc1OCC(=O)NNC(=O)Nc1ccccc1	-1%	-10%	0%	-2	nt	-2%
CNC(=O)[C@@H]1C[C@H]1[C@@H](NC(=O)OCc1ccccc1)c1ccccc1	5%	13µM*!	-11%	-2	nt	16%[2.36 µM]
O=C(NC(=S)Nc1nc(-c2ccc(Cl)cc2)cs1)c1cccs1	4%	0.79µM*	-1%	0	4	0%
CCOC(=O)c1n[nH]n2c1nc(=S)c1ccccc12	?	6.3µM*	33%	?	-26	nt
O=C(CN1N=C(C(F)(F)F)CC1(O)c1ccc([N+](=O)[O-])cc1)c1ccccc1 (stereo unspecified)	-2%	12%	?	-6	-8	-10%
Cc1cccc(NC(=O)c2cnc3ccccn3c2=O)c1	?	2.5µM*	7%	4	-17	11%
COc1cc2c(cc1OC)C(c1ccc(-c3cc(Cl)ccc3Cl)o1)=NCC2	-1%	0%	-5%	-2	-5	-2%
COc1ccc2c(c1)c(C(=O)N/N=C/c1cccc(Br)c1)c(C)n2C	1%	-34%	7%	?	-7	-6%
Cc1ccc(NC(=S)N2CCCC(c3nc4ccccc4[nH]3)C2)cc1 (stereo unspecified)	-4%	?	2%	-1	nt	-18%
CCOc1ccc(Br)cc1CNCCN1CCOCC1	2%	-12%	-4%[11.5 µM]	7	7	0%
O=C(N/N=C/c1ccc(-c2ccccc2)o1)c1ccccc1O	0.63µM*	?	nt	-22	-7	-9%
CCCn1c(CN2CCN(C(=O)OCC)CC2)nc2cc([N+](=O)[O-])ccc21	-3%	-2%	?	-3	-1	nt
Cc1ccc2nc(/C(C#N)=C\c3ccc([N+](=O)[O-])o3)[nH]c2c1	3.2µM*	5.6µM*	-9%	12	-2	-3%
c1ccc(-c2c3ccccc3nc3[nH]c4ccccc4c23)cc1	?	11µM*	24%	26	nt	?
COc1cccc(C(O)c2nc(-c3cc(F)cc(F)c3)cs2)c1 (stereo unspecified)	nt	nt	nt	0	11	nt
SMILES	Gal4-VP16 FLuc	RORgamma inh	MBNL1-CUG inh	Six1-Eya2 blk	CtBP-E1A blk	CBFb RUNX1 block
COc1cc(C#N)ccc1OC(=O)c1cccc(S(=O)(=O)N2CCN(C)CC2)c1	nt	nt	nt	?	-27	nt
CNC[C@@H](CC1CCCCC1)NC[C@H](CC(C)C)NCCc1cccc(C(F)(F)F)c1	?	11µM*	-6%	1	-5	nt
COc1ccc(N2C(=O)CC(Sc3nnc(-c4ccccc4)o3)C2=O)cc1 (stereo unspecified)	?	5.6µM*	67%	0	-3	3%
COc1cc(C)c(Cl)cc1S(=O)(=O)N1CCSC1	-12%	-10%	-3%	-11	3	nt
CCCOc1ccc(Cn2cnc3ccccc32)cc1	?	16µM*	0%	-1	-5	8%
CC(/C=N/NC(=O)COc1ccccc1C)=N\NC(=O)COc1ccccc1C	0%	-3%	-1%	0	1	nt
N#CC1C=Cc2c(ccc3ccccc23)N1C(=O)c1ccccc1 (stereo unspecified)	nt	nt	nt	10	-6	nt
O=C(NCC1CC1)c1ccc2c3n(nc2c1)-c1ccccc1CO3	?	14µM*	?	-8	-11	10%
NC(N)=N/N=C/c1cc([N+](=O)[O-])ccc1O	-8%	18%	?	-20	-29	5%
CCc1ccc(/C=C2/SC(=S)N(CCC(=O)Nc3ccc(C(=O)O)cc3)C2=O)cc1	-7%	3.5µM*	5%	nt	nt	nt
NC(=O)NC(CC(=O)NNC(=O)c1ccccn1)c1ccccc1Cl (stereo unspecified)	nt	nt	nt	-65*	-79*	nt
COc1ccccc1N1C(=O)c2cccc3c(N(C)CCO)ccc(c23)C1=O	-17%	?	?	1	1	nt
O=C(NC(=O)c1ccccc1O)c1ccc(C(F)(F)F)cc1	8.9µM*	?	-9%	8	-1	9%
c1ccc(Nc2nc(-c3ccccn3)cs2)cc1	10µM*	3.5µM*	20%	?	0	?
CCOc1ccc(/C=N/n2c(C3CCCCC3)n[nH]c2=S)cc1	?	4µM*	-4%	3	0	nt
O=C(c1ccco1)N1N=C(c2ccco2)CC1c1ccc(Cl)cc1Cl (stereo unspecified)	nt	nt	nt	9	18	nt
Cc1cccc(NC(=S)NC2CCCCC2)n1	4.5µM*	1µM*	3%	-5	0	-4%
C(#Cc1ccc2c(c1)COc1c3ccccc3nn1-2)c1ccccc1	nt	nt	nt	-1	-3	nt
CCCCCCn1c(=O)c(-c2ccccc2)c(O)c2ccccc21	-11%	1%	-4%	-20	?	-4%
COc1ccc(/C=C(\C#N)C(=O)OCC(=O)Nc2ccc(-c3nc4ccc(C)cc4s3)cc2)cc1	2µM*	0.5µM*	5%	0	6	-7%

Assay outcomes (PubChem)
